“And” between values parts separate entries of the source, which are not always exact repeats. Identical values can stand only once. About 100 (5%) of roughly 2,000 compounds were called active. Rule as the data show it: active = z-score above about 2; inactive = the rest. What follows is part of a selection rich in actives, with near analogues and random picks from the rest.

A short description of the test: supercomplex reporter luminescence per Hoechst cell count – Hoechst nuclei count (AID 1645838).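 As to all read-outs here: control cybrid cells.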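 As to z-score: higher means more mitochondrial supercomplex formation.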 The conditions noted are these: Cells, luminescence/Hoechst cell count ratio; for z-score: stronger effect = higher value; for cell count: measured here: cell number, Hoechst nuclei count; for outcome: library stock 10 mM.
Setting [1] is: library stock concentration (final well concentration not given) 80 uM.
Setting [2] is: library stock concentration (final well concentration not given) 400 uM.
Where [3] appears, read: library stock concentration (final well concentration not given) 2 mM.
The mark [4] stands for this setting: library stock concentration (final well concentration not given) 10 mM.
The mark [5] stands for this setting: library stock concentration (final well concentration not given) 46 uM.
Where [6] appears, read: library stock concentration (final well concentration not given) 278 uM.
Setting [7] is: library stock concentration (final well concentration not given) 1.67 mM.

Take `CCCCC[C@H](O)/C=C/[C@H]1C(=O)C=C[C@@H]1C/C=C\CCCC(=O)O`: the z-score is -0.0566 (inactive) and the cell count was 4900.

On to `NCCCCN(Cc1nc2ccccc2[nH]1)C1CCCc2cccnc21` (stereo unspecified), for which the z-score was -0.0283 (inactive) under setting [1], 0.157 (inactive) under setting [2], 0.36 (inactive) under setting [3] and 2.01 (active) under setting [4]. Further, the cell count runs as follows: under setting [1], 5890; under setting [2], 5860; under setting [3], 5630; under setting [4], 3290.

In the case of `CCCCC[C@@](C)(O)/C=C/[C@@H]1[C@@H](C/C=C\CCCC(=O)OC)[C@@H](O)C[C@H]1O`, the z-score is -0.104 (inactive) and the cell count was 5030.

As to `CCCCC[C@H](O)/C=C/[C@@H]1c2cc(CCCCC(=O)O)n(-c3ccccc3)c2C[C@H]1O`, the z-score is -1.31 (inactive) and the cell count was 6120.

`COc1cc(OC)c(NC(=O)Nc2cc(C)on2)cc1Cl`: the z-score is -0.669 (inactive) under setting [1], -0.368 (inactive) under setting [2], -0.584 (inactive) under setting [3] and -0.574 (inactive) under setting [4]. For the same compound, the cell count came out at 6520 under setting [1], 5740 under setting [2], 6660 under setting [3] and 5990 under setting [4].

Take `COc1cc2nccc(Oc3ccc(NC(=O)Nc4cc(C)on4)c(Cl)c3)c2cc1OC`: the outcome was “inactive; censored for cell count”. For the same compound, under setting [1], the z-score is -0.536 (inactive) and -0.288 (inactive); the cell count was 4520 and 5260. Also, under setting [2], the z-score is -0.724 (inactive) and -0.129 (inactive); the cell count was 4890 and 4760. For the same compound, under setting [3], the z-score is -1.01 (inactive) and -0.967 (inactive); the cell count is 4710 and 4870. Also, under setting [4], the z-score was 5.93 (active) and the cell count is 1710.

In the case of `COC(=O)C(CCSC)NC(=O)c1ccc(NCC(N)CS)cc1-c1ccccc1` (stereo unspecified), the z-score by setting is: under setting [1], -0.72 (inactive); under setting [2], -0.795 (inactive); under setting [3], -0.715 (inactive); under setting [4], -1.02 (inactive). Besides, the cell count runs as follows: under setting [1], 6120; under setting [2], 6350; under setting [3], 6090; under setting [4], 5780.

On to `COc1ccc2c(c1)CN(C)CCS2`, for which the z-score is, setting by setting: under setting [1], -0.906 (inactive); under setting [2], -0.795 (inactive); under setting [3], -1.04 (inactive); under setting [4], -1.49 (inactive). Also, the cell count turned out to be 6210 under setting [1], 6190 under setting [2], 6290 under setting [3] and 6260 under setting [4].

As for `CCCCC[C@H](O)/C=C/[C@H]1C(=O)C[C@H](O)[C@@H]1C/C=C\CCCC(=O)NC(CO)CO`, the z-score is 1.15 (inactive) and the cell count was determined as 4420.

On to `CCCCC/C=C\C/C=C\C/C=C\C/C=C\CCCC(=O)NC[C@]1(C)CCC[C@]2(C)c3ccc(C(C)C)cc3CC[C@@H]12`, for which the z-score is -0.12 (inactive) and the cell count turned out to be 4820.

Regarding `CCC(C)(C)C(=O)OC1CC(C)C=C2C=CC(C)C(CCC3CC(O)CC(=O)O3)[C@H]21` (stereo partly specified), the z-score under setting [1] is -0.332 (inactive), the z-score under setting [2] was -0.176 (inactive), the z-score under setting [3] was -0.124 (inactive) and the z-score under setting [4] is 3.34 (active). For the same compound, the cell count came to 6550 under setting [1], 6140 under setting [2], 6050 under setting [3] and 2650 under setting [4].

With `CCCCCCNC(=O)Nc1ccc(S(=O)(=O)Nc2ccc(CCNCC(O)COc3ccc(O)cc3)cc2)cc1` (stereo unspecified), the z-score reads like this: under setting [1], -0.212 (inactive); under setting [2], 0.0631 (inactive); under setting [3], -0.344 (inactive); under setting [4], 0.114 (inactive). Besides, the cell count reads like this: under setting [1], 5240; under setting [2], 4980; under setting [3], 5190; under setting [4], 4950.

As for `N#Cc1cccc(C#N)c1-c1nc2c3ccccc3c3cc(Cl)ccc3c2[nH]1`, the z-score by setting is: under setting [5], -0.238 (inactive); under setting [6], -0.156 (inactive); under setting [7], -0.196 (inactive); under setting [4], 0.519 (inactive). Moreover, the cell count by setting is: under setting [5], 6980; under setting [6], 6500; under setting [7], 7350; under setting [4], 6120.

`CCOc1ccc(-n2c(C(C)N(Cc3cccnc3)C(=O)Cc3ccc(OC(F)(F)F)cc3)nc3ncccc3c2=O)cc1` (stereo unspecified): the z-score is 0.00539 (inactive) under setting [1], 0.51 (inactive) under setting [2], -0.332 (inactive) under setting [3] and -0.306 (inactive) under setting [4]. The cell count reads like this: under setting [1], 4950; under setting [2], 4820; under setting [3], 4910; under setting [4], 4660.

Turning to `COc1ccccc1Oc1ccc(N(Cc2cccnc2)S(=O)(=O)CC(F)(F)F)cc1`, the z-score under setting [5] was 0.268 (inactive), the z-score under setting [6] was -0.0606 (inactive), the z-score under setting [7] is 2 (active) and the z-score under setting [4] was 0.543 (inactive). Further, the cell count was determined as 6460 under setting [5], 6750 under setting [6], 6250 under setting [7] and 5860 under setting [4].

`CCOc1ccc(-n2c(C(C)N(Cc3cccnc3)C(=O)Cc3ccc(F)c(C(F)(F)F)c3)nc3ncccc3c2=O)cc1` (stereo unspecified): the z-score by setting is: under setting [1], -0.219 (inactive); under setting [2], -0.0969 (inactive); under setting [3], 0.0541 (inactive); under setting [4], -0.0286 (inactive). In addition, the cell count is, setting by setting: under setting [1], 5590; under setting [2], 5490; under setting [3], 5970; under setting [4], 4780.

As to `CCCCCCCCCCCCCCCCC/C=C/C(=O)O`, the z-score is 0.212 (inactive) and the cell count stood at 4980.

In the case of `Cc1nc(Nc2ncc(C(=O)Nc3c(C)cccc3Cl)s2)cc(N2CCN(CCO)CC2)n1`, the outcome was “inactive; censored for cell count”. Also, under setting [5], the z-score is -0.0819 (inactive) and the cell count was determined as 4850. Further, under setting [1], the z-score was 3.96 (active) and the cell count stood at 2250. Also, under setting [6], the z-score is 0.412 (inactive) and the cell count came to 4290. In addition, under setting [2], the z-score was 5.15 (active) and the cell count amounted to 1990. In addition, under setting [7], the z-score was 3.64 (active) and the cell count is 2120. In addition, under setting [3], the z-score is 6.64 (active) and the cell count worked out at 1770. Under setting [4], the z-score is 3.97 (active) and the cell count worked out at 1700.

As to `CCCCC[C@@H](O)/C=C/[C@H]1[C@H](C/C=C\CCCC(=O)O)C(=O)C[C@@H]1O`, the z-score is -0.0856 (inactive) and the cell count worked out at 5040.

For `CCC(=O)NCC1CC1c1cccc2c1CCO2` (stereo unspecified), the z-score runs as follows: under setting [5], 0.0958 (inactive); under setting [6], 0.113 (inactive); under setting [7], -0.0496 (inactive); under setting [4], -0.0795 (inactive). Further, the cell count under setting [5] was 6660, the cell count under setting [6] was determined as 6440, the cell count under setting [7] was 7030 and the cell count under setting [4] amounted to 7060.

Values taken from PubChem BioAssay AID1645838 (ICCB-Longwood Screening Facility, Harvard Medical School, 2021).
